PfHsp90 yeast 2 = reduces growth (ATP signal) of yeast expressing P. falciparum Hsp90. 310,000 tested, 0.32% active. S. cerevisiae expressing PfHsp90, BacTiter-Glo ATP, 48 h; yeast lacking PDR1 and PDR3 efflux regulators. inhibition, % at 9.4 µM;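 active = every replicate shows inhibition above about 80%, whatever the replicate mean, limit read from the data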;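 note: 0% = DMSO neutral controls and 100% = 20 µM radicicol positive controls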
tim10-1 inh = tim10-1 yeast growth inhibition; inhibition, % at 20 µM; 330,000 tested, 2.2% active; S. cerevisiae tim10-1 ts strain growth, BacTiter-Glo, 24 h; AID 463190;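 active = inhibition of at least 40%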;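 note: mutant grown at 25 °C; 0% = DMSO wells with yeast and 100% = wells holding no yeast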
NLRP3 yeast inh = inhibitors of NALP3 inflammasome in yeast. Yeast reconstituted NLRP3/ASC/caspase-1, beta-gal luminescence, 24 h. inhibition, % at 10 µM. 330,000 tested, 0.39% active. AID 2825;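 active = inhibition of 50% or more; inactive = inhibition below 50%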;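 note: plate controls were induced DMSO wells for no effect and uninduced yeast grown without galactose for full effect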
TIM10 inh = inhibits growth of TIM10 yeast strain; 330,000 tested, 1.4% active; S. cerevisiae TIM10 strain growth, BacTiter-Glo luminescence, 24 h; inhibition, % at 10 µM;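 active = inhibition of 40% or more at the single tested concentration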;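 note: wild-type TIM10 isogenic control strain grown at permissive 25 °C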
tim23-1 inh = inhibits growth of tim23-1 mutant yeast. S. cerevisiae tim23-1 growth, BacTiter-Glo luminescence, 24 h. inhibition, % at 20 µM. 330,000 tested, 1.3% active;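 active = growth inhibition of the mutant yeast at or above 50%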;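 note: temperature-sensitive mutant grown at 25 °C; plate controls were DMSO-treated mutant yeast for no effect and medium wells lacking yeast for full effect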
SKKanGAS inh = inhibitors of SKKanGAS S. pyogenes growth in kanamycin (SK-promoter or general growth effect); 300,000 tested, 1.3% active; inhibition, % at 7.5 µM; AID 1662; BacTiter-Glo, 6 h;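 active = mean replicate score, as percent of positive control median, at least 50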;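 note: strain carries kanamycin resistance gene driven by streptokinase promoter and grows in 40 µg/ml kanamycin; loss of luminescence reflects streptokinase promoter inhibition or plain growth inhibition; 0% = median of DMSO wells and 100% = positive control at its reference dose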
Active calls of the source: *; . = no result shown. Sampled rows, rich in hits. Any-hit rate of the full collection: about 4.5%.

SMILES	PfHsp90 yeast 2	tim10-1 inh	NLRP3 yeast inh	TIM10 inh	tim23-1 inh	SKKanGAS inh
S=C1NC[C@H](CC2CCCCC2)N1CC1CCCCC1	16	30	16	38	38	61*
O=C(N/N=C/c1cc([N+](=O)[O-])ccc1O)c1cccc2cc[nH]c12	-1	-2	17	4	-18	89*
COc1cc(/C=C(\C#N)c2nc3ccccc3[nH]2)cc(OC)c1O	-33	.	.	.	.	-18
CCOc1ccc(S(=O)(=O)N2CCCC(C(=O)NCc3ccncc3)C2)cc1C (stereo not given)	-25	32	12	-10	21	-4
CCCCNc1c(-c2ccc(OC)c(Sc3ccc(OC)cc3)c2)nc2cnccn12	22	6	23	-3	26	.
O=C(c1ccccc1)c1c[nH]cc1-c1ccccc1	-28	13	-9	5	6	2
CNc1ncnc(NC)c1[N+](=O)[O-]	-11	.	.	.	.	.
COc1cccc(C(=O)Nc2nc3ccccc3s2)c1	1	10	23	22	36	-4
Cc1cc(C)n(-c2nc(C)nc(NCc3ccccc3)n2)n1	12	23	13	-5	22	58*
CCOC(=O)c1c(O)cc(C)cc1Nc1ccccc1	9	15	-2	2	-1	51*
CCCC[C@@H]1CNC(=S)N1CC1CCCCC1	7	24	36	20	32	-3
O=c1cc(CSc2ccc(Cl)cc2)nc(-c2ccccc2)[nH]1	-17	15	17	26	18	4
CCN(CC)c1ccc(/C=N/Nc2nc3ccccc3[nH]2)c(O)c1	18	17	10	24	44	94*
CCn1c2ccccc2c2nnc(SCC(N)=O)nc21	-22	-6	16	-5	6	-3
CCOc1ccc(CSC(=N)N)cc1Cl	1	8	5	-4	6	3
CC(C)C(=O)Nc1ccc(C(=O)N/N=C/c2cc(Br)cc(Br)c2O)cc1	6	13	-13	8	-4	68*
CC(C)(C)N/N=C1\CC(c2ccccc2)Oc2ccccc21 (stereo not given)	8	9	-4	8	7	73*
Cc1[nH]n(-c2ccccc2)c(=O)c1N=Nc1nccs1	16	1	25	6	13	94*
C[C@]12CC[C@@H]3c4ccc(O)cc4CC[C@H]3[C@@H]1CC[C@@H]2OC(=O)CCC1CCCC1	-6	19	7	12	13	111*
COc1ccc(/C=C/C(=O)NC(=S)NNC(=O)c2cccs2)cc1OC	18	2	8	5	-7	73*
COc1ccc(-c2[nH]n(-c3ccc([N+](=O)[O-])cc3)c(=O)c2C=NCc2ccc(F)cc2)cc1	-4	4	-6	2	9	8
COc1ccc(N2C(=O)CC(c3ccc([N+](=O)[O-])cc3)C2=O)cc1 (stereo not given)	33	24	22	11	14	-1
COc1ccc(-n2c(CCc3ccccc3)nnc2SCC(=O)NCc2ccccc2)cc1	-11	30	3	20	5	-2
O=c1ccc2cc(S(=O)(=O)Nc3ccc(Br)cc3)ccc2o1	4	14	26	9	29	-3
COC(=O)/C(=C\c1ccc(O)cc1)c1nc2ccccc2[nH]1	-65	23	6	24	22	16
Cc1ccc(C(=O)N/C(=C\c2ccco2)C(=O)NCCN2CCOCC2)cc1C	29	-13	6	-3	-3	1
COc1cc(/C=C/c2ccc3c(Br)cc(Br)c(O)c3n2)ccc1O	-69	.	.	.	.	97*
